Pf growth 96h – Primary qHTS for delayed death inhibitors of the malarial parasite plastid, 96 hour incubation | P. falciparum luciferase reporter growth, 96 h | Potency, µM (doses to about 28.7 µM), most hits filed as inhibitors | 320,000 compounds, 6.9% hits
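Parasite growth measured via integrated firefly luciferase reporter in P. falciparum. Infected erythrocytes at 2% hematocrit, 0.05% parasitemia final were treated 96 hours at 37 C under 5% CO2, and luminescence was read.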
Sm TGR block – qHTS Assay for the Inhibitors of Schistosoma Mansoni Peroxiredoxins; purified TGR, DTNB reduction, TNB absorbance 405 nm; Schistosoma mansoni thioredoxin glutathione reductase (TGR), Q962Y6; AID 485364, 2010; 360,000 compounds, 3% hits; Potency, µM (doses to about 114 µM), usual class: inhibitors; further: nearly all actives have a fitted effect of over 60% in size
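TGR 20 nM + NADPH 100 uM (dispensed conc.), cpd preinc 15 min RT; start with NADPH (500 uM addition) then DTNB (15 mM addition). Kinetic TNB absorbance, 405 nm filter. Four-parameter Hill fit across titration.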
HCMV inh – qHTS Assay for inhibitors of the human cytomegalovirus (HCMV) | activity change, negative = inhibition, % at 57.5 µM | AID 1259415, 2018 | 410,000 compounds, 4.5% hits | HFF cells, HCMV-luciferase reporter, 72 h; stronger effect = lower value; in the data active means activity change below about -60%; inconclusive means no clear call, values can overlap the other calls; inactive means above about -39%
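Compounds were evaluated in HFFs infected with an HCMV luciferase reporter virus (MOI 1 PFU/cell). Luciferase in lysates collected 72 h post infection served as the replication measure.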
Pf growth 48h – Primary qHTS for delayed death inhibitors of the malarial parasite plastid, 48 hour incubation; P. falciparum luciferase growth in erythrocytes, 48 h; 310,000 compounds, 5.9% hits; Potency, µM (series often up to 28.7 µM), hits mostly inhibitors
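Here the parasites carry a stable luciferase gene and grow inside erythrocytes in Albumax-based RPMI medium with compound for one erythrocytic cycle. Activity is scored as loss of luminescent signal.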
HCV inh – qHTS Assay for Inhibitors of Hepatitis C Virus (HCV); 340,000 compounds, 3.4% hits; Huh7.5.1 HCVcc-Cre infection, luciferase reporter, 44 h; Potency, µM (doses to about 41.8 µM), usual class: inhibitors
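Whole-lifecycle infectious HCVcc-Cre system; cells 1,000/well, compound then virus (~0.5 moi) added 4 h after plating, 44 h culture. Luciferase read 15 sec following 15 min substrate incubation, room temp.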
SARS PLP yeast – qHTS of Yeast-based Assay for SARS-CoV PLP; S. cerevisiae expressing SARS-CoV PLpro, growth rescue; Potency, µM (highest dose often 32.9 µM), usual class: activators; 330,000 compounds, 0.19% hits; calls by dose curve; further: nearly all actives have a fitted effect of over 55% in size
Numbers stand for hits. Most compounds without a hit are left out; they make up all but 15% or so of the library. Unless noted, the call rests on the fitted dose curve; in most records, active means well fitted curve in the direction sought with a large enough effect; inconclusive means small, poorly fitted or top-dose-only effect, or another doubt; inactive means no such curve, though single readings can be large; an effect the other way counts as inactive or inconclusive.

What do the screens show for `COc1cc(OC)c2c(-c3ccccc3)cc(=O)oc2c1`?
Pf growth 96h: inactive; Sm TGR block: inactive; HCMV inh: inactive; Pf growth 48h: inconclusive; HCV inh: inactive; SARS PLP yeast: inactive

Results for CCC1(CC)NC(=O)N(CC(=O)Nc2cccc3ccccc23)C1=O ?
HCMV inh: inactive; HCV inh: inactive; SARS PLP yeast: inactive

What do the screens show for `O=C(COC(=O)c1n[nH]c(=O)c2ccccc12)Nc1ccccc1F`?
HCMV inh: inactive; HCV inh: inactive; SARS PLP yeast: inconclusive

What do the screens show for `CC1=CC(=O)C=C(C)C1=NOS(=O)(=O)c1ccccc1`?
Sm TGR block: 4µM; HCMV inh: -97; Pf growth 48h: inactive; HCV inh: inconclusive; SARS PLP yeast: inactive

Results for COc1ccccc1Nc1nc(Cl)nc(Nc2ccccc2OC)n1 ?
Pf growth 96h: inactive; Sm TGR block: inactive; HCMV inh: inactive; Pf growth 48h: inactive; HCV inh: 12.6µM; SARS PLP yeast: inactive

What do the screens show for `COc1ccc(-c2oc3ncn4nc(-c5ccccc5Br)nc4c3c2-c2ccc(OC)cc2)cc1`?
Sm TGR block: inactive; HCMV inh: inactive

Results for Cc1ccc(CNC(=O)Cn2c(=O)n(-c3ccc(C)c(F)c3)c(=O)c3sc4ccccc4c32)cc1 ?
Sm TGR block: inactive; HCMV inh: inactive

Results for O=C1NC(c2cccs2)Nc2sc3c(c21)CCCC3 (centres undefined) ?
Sm TGR block: 28.2µM; HCMV inh: inactive; Pf growth 48h: inactive; HCV inh: inactive; SARS PLP yeast: inactive

What do the screens show for `Cc1cccc(Nc2sc(C(=O)c3ccc(Cl)cc3)c(N)c2C(N)=O)c1`?
Sm TGR block: inactive; HCMV inh: inactive

What do the screens show for `CC(=O)N(CCc1cccc(C)c1)Cc1cc2ccc(C)cc2[nH]c1=O`?
Pf growth 96h: 0.074µM; Sm TGR block: inactive; HCMV inh: inactive; Pf growth 48h: inactive; HCV inh: inactive; SARS PLP yeast: inactive

What do the screens show for `COc1ccccc1NC(=O)CSc1cn(CC(=O)N2CCCC2)c2ccccc12`?
Sm TGR block: inactive; HCMV inh: inactive

How did O=C(O)CC/C(=N\Nc1ccc([N+](=O)[O-])cc1S(=O)(=O)N1CCOCC1)c1cccs1 do in these assays?
Pf growth 96h: inconclusive; Sm TGR block: 40µM; HCMV inh: inactive; Pf growth 48h: inconclusive; HCV inh: inactive; SARS PLP yeast: inactive

Results for Cc1nc2ccccc2nc1CN1CCN(Cc2ccc(F)c(F)c2)C(CCO)C1 (centres undefined) ?
Pf growth 96h: inconclusive; Sm TGR block: 14µM; HCMV inh: inactive; Pf growth 48h: inconclusive; HCV inh: inactive; SARS PLP yeast: inactive

How did O=C1C(C=Nc2ccccc2)=C(O)c2ccccc21 do in these assays?
Sm TGR block: inactive; HCMV inh: inactive; Pf growth 48h: inactive; HCV inh: inactive; SARS PLP yeast: inactive

How did CC[C@@H](C)[C@H](CN[C@H](CNC)C(C)C)NC[C@@H](C)c1ccc(CC(C)C)cc1 do in these assays?
Pf growth 96h: inconclusive; Sm TGR block: inactive; HCMV inh: -78.1; Pf growth 48h: inconclusive; HCV inh: inconclusive; SARS PLP yeast: inactive

Results for O=C(N/N=C/c1ccccc1)c1c(O)c2ccccc2[nH]c1=O ?
Pf growth 96h: inactive; Sm TGR block: inactive; HCMV inh: -92; Pf growth 48h: inactive; HCV inh: inconclusive; SARS PLP yeast: inactive

How did Cc1ccc(CN(Cc2ccco2)C(=O)c2ccco2)cc1 do in these assays?
Pf growth 96h: inactive; Sm TGR block: inactive; HCMV inh: inactive; Pf growth 48h: inactive; HCV inh: inconclusive; SARS PLP yeast: inactive

What do the screens show for `COC(=O)C1=C(C)N(C)C(=O)NC1c1c(OC)ccc2ccccc12` (centres undefined)?
Pf growth 96h: inactive; Sm TGR block: inactive; HCMV inh: inactive; Pf growth 48h: inactive; HCV inh: inactive; SARS PLP yeast: inactive

What do the screens show for `Cc1cc(S(=O)(=O)Nc2ccc(C(=O)NCC(c3ccco3)N3CCCCC3)cc2)ccc1F` (centres undefined)?
Pf growth 96h: inconclusive; Sm TGR block: inactive; HCMV inh: inactive; Pf growth 48h: inconclusive; HCV inh: inactive; SARS PLP yeast: inactive

How did COC(=O)C(NC(=O)c1ccc(F)cc1)(Nc1ncc(S(=O)(=O)c2ccc([N+](=O)[O-])cc2)s1)C(F)(F)F (centres undefined) do in these assays?
Pf growth 96h: 13µM; Sm TGR block: inactive; HCMV inh: inactive; Pf growth 48h: inconclusive; HCV inh: inconclusive; SARS PLP yeast: inactive

Screening data from PubChem BioAssay.
